From PubChem BioAssay
GPT2 inhibitor: Primary qHTS assay for inhibitors of Glutamate pyruvate transaminase 2 (GPT2); AID 1671188, 2021; Potency, µM (highest dose often 57.7 µM), for inactives: at the top dose activity change, negative = inhibition, actives largely listed as inhibitors; Alanine aminotransferase 2 (Homo sapiens), Q8TD30; 100,000 compounds, 0.25% hits; Recombinant GPT2, coupled pyruvate oxidase/HRP Amplex Red fluorescence; note: nearly all actives have a fitted effect of over 60% in size
Target sequence (Q8TD30 whole entry, looked up): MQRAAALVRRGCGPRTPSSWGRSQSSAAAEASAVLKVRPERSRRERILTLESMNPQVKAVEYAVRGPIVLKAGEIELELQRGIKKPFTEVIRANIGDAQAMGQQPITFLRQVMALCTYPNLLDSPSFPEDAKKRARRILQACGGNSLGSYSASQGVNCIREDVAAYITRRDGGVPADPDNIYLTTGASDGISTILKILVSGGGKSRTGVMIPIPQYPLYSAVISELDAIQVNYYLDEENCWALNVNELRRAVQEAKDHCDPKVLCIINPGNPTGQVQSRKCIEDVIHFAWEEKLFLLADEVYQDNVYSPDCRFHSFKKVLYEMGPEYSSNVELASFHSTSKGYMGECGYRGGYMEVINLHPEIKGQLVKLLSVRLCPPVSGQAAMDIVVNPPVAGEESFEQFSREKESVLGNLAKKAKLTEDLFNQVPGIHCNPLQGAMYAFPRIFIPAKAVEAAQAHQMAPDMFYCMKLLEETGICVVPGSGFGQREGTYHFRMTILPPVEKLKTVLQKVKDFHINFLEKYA
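GPT2 10ng/uL, a-KG 250uM, L-Ala 2mM, HEPES pH7.5 + 0.0001% Tween; 30 min RT. Then Amplex mix (PO/HRP/ThPP), 30 min RT dark, fluorescence. AOA 50uM used as positive control.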
NIH3T3 tox: Cytotoxic Profiling in NIH 3T3 Cell Line of Diverse Libraries Using Quantitative High-Throughput Screening; NIH 3T3 viability, CellTiter-Glo ATP luminescence, 48-72 h; 94,000 compounds, 4.3% hits; Potency, µM (series often up to 96.7 µM), for the others: top-dose activity change, negative = cytotoxicity, actives largely listed as inhibitors; AID 1345082, 2018; note: nearly all actives have a fitted effect of over 55% in size
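Mouse fibroblast NIH 3T3 cells, 400 per well, received compound via pintool and were incubated for 48 or 72 hr prior to CellTiter-Glo ATP luminescence measurement.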
HEK cytotox: Cytotoxic Profiling in HEK 293 Cell Line of Diverse Libraries Using Quantitative High-Throughput Screening | HEK 293 viability, ATP luminescence (CellTiter-Glo), 48-72 h | Potency, µM (doses to about 115 µM), without a hit: at the highest dose activity change, negative = cytotoxicity, usual class: inhibitors | 94,000 compounds, 6.6% hits | AID 1345083, 2018; note: nearly all actives have a fitted effect of over 60% in size
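Cytotoxicity was scored by loss of ATP-coupled luminescence (CellTiter-Glo) in HEK 293 cells. Compound treatment ran 48 or 72 hr at 37 degree Celsius, 5% CO2, 95% humidity.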
Luciferase inh: Firefly luciferase inhibition profiling of diverse chemical library using quantitative high-throughput screening; Potency, µM (titrated, usually from 115 µM), usual class: inhibitors; 76,000 compounds, 2.5% hits; purified P. pyralis luciferase, luminescence, biochemical; note: nearly all actives have a fitted effect of over 65% in size
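Biochemical qHTS: compound (6-point titration) added to 10uM D-luciferin plus 10uM ATP in Tris acetate pH 7.5 buffer with Mg, Tween-20 and BSA, then purified enzyme at 10nM; light output imaged.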
hNpr1 antagonist: Natriuretic polypeptide receptor (hNpr1) antagonism - Primary qHTS. HEK293 hNpr1 GloSensor cGMP, ANP-stimulated luminescence. Potency, µM (titrated, usually from 46.3 µM), for inactives: top-dose activity change, negative = inhibition, actives largely listed as inhibitors. 76,000 compounds, 1.6% hits. AID 1347048, 2019; calls by dose curve; note: nearly all actives have a fitted effect of over 60% in size
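Compound pre-incubated 30 min at room temperature on GloSensor-loaded HEK293 cells stably carrying hNpr1 and the pGS-40F cGMP biosensor. Stimulation uses hNppA at 0.1 nM final; luminescence is taken at baseline and 20 min post-agonist.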
* = called active by the depositor; i = inactive; ? = inconclusive; · = no result shown; [ ] = another dose, or the depositor's remark. In the library only some 10% were active in any assay of this set; here they are far more common. Unless noted, calls come from the whole dose curve; as a rule, active = well fitted curve in the direction sought with a large enough effect; inconclusive = small, poorly fitted or top-dose-only effect, or another doubt; inactive = no such curve, though single readings can be large; an effect the other way counts as inactive or inconclusive. % is set by controls: 0 for no effect and ±100 for the full control effect; potency is the fitted concentration of half-maximal effect.

SMILES	GPT2 inhibitor	NIH3T3 tox	HEK cytotox	Luciferase inh	hNpr1 antagonist
Cc1ccc(C(=O)N(C)Cc2cccc(C(F)(F)F)c2)cc1	i	?	100µM*	i	-10%[70.6 µM]
Cc1ccc(CCCO)c(NCc2ccc3nc(NCCCN4CCOCC4)n(Cc4nc(C)ccc4O)c3c2)c1	-2%	·	·	·	·
Cc1cc(C)cc(NC(=O)Cn2c(N3CCC(C)CC3)nc(C)cc2=O)c1	-2%	?	?	i	?
COc1ccc(-c2cc(N3CCCC(NC(=O)c4ccc(C)cc4C)C3)n[nH]2)cc1 (stereo unspecified)	-10%	-18%	?	16µM*	-16%
O=C(c1nc2cccnc2n(CCc2ccccc2)c1=O)N1CCOCC1	i	-2%	-3%	·	·
COCCCNC(=O)CNC(=O)c1ccc(-c2cnc3ccccc3c2)cc1	·	-40%	79µM*	·	·
Cc1ccc(CC(=O)N2CCc3cn(C)c4cccc(c34)C2)cc1	i	?	79µM*	i	3%
COc1ccc(C(=O)NC2CCN(C(=O)c3ccc(-c4cccs4)cc3)CC2)cc1	-7%	?	?	·	·
COC(=O)[C@@H]1Cc2c([nH]c3ccccc23)[C@H]2C[C@H](NCCO)C[C@@H](c3ccccc3)N21	i	45µM*	?	?	-11%[70.6 µM]
CN(C)c1ccc(-c2ccnc(N[C@H]3CO[C@H]4[C@@H]3OC[C@H]4OC(=O)Nc3cccc(C(F)(F)F)c3)n2)cc1	-16%	?	32µM*	i	-15%
CC1=C[C@@H](CN2CCN(c3cnccn3)CC2)[C@H](C(C)C)C[C@H]1Cc1nnc(-c2ccccc2)o1	i	?	25µM*	i	-30%
O=C(NC1CCN(c2nccc(Nc3ccccc3F)n2)CC1)C1CCCC1	i	?	?	·	·
CN1C[C@@H](NC(=O)c2ccc(F)cc2)C[C@H]1c1nc(-c2ccccc2)no1	-10%[88.5 µM]	-13%[174 µM]	?	?	-8%[70.6 µM]
COCCn1ncc(N2CCCC(CC(=O)Nc3ccc(Cl)cc3)C2)cc1=O (stereo unspecified)	i	32µM*	?	i	-11%
Fc1ccccc1CNc1cc(Cl)nc2ccnn12	?	?	35µM*	i	?
Cc1ccc(NC(=O)NCCc2ncc(C)n2CC2CC2)cc1C	i	?	?	i	-23%
Cc1nc2c(NC(=O)Nc3cccc(C(F)(F)F)c3)cccn2n1	i	?	35µM*	?	-24%
O=C(c1ccc2cc[nH]c2c1)N1CCC2(CC1)N=C(c1cccc(Br)c1)NO2	1%	?	?	i	?
COc1ccc([C@@H]2N[C@H](C(=O)O)Cc3c2[nH]c2ccccc32)cc1CN1CCN(c2ccccc2F)CC1	i	·	·	·	·
COCCNC(=O)N1CCCC(c2noc(COc3ccccc3)n2)C1 (stereo unspecified)	i	-17%	-13%	i	-13%
COc1ccc(N2CC(c3noc(-c4ccc(Cl)cc4)n3)CC2=O)cc1 (stereo unspecified)	-19%	?	?	i	-1%
CSCC[C@@H]1NC(=O)c2cc(NC(=O)c3n[nH]c4c3CCCC4)ccc2NC1=O	i	-16%	-19%	i	-2%
CNCCN1C(=O)CC[C@H]2CN(c3ncc(Cl)cc3F)CC[C@H]21	-11%	-34%	?	i	-6%
Cc1noc2c(-c3cccnc3NC3CCN(C)CC3)cc(-c3ccccc3)nc12	i	32µM*	63µM*	i	2%[70.6 µM]
Cc1noc(C)c1CN1CCNc2cc(Nc3cccnc3)ncc2C1	3%[88.5 µM]	-34%[138 µM]	?	i	-1%[70.6 µM]
COC(=O)C[C@@H]1C(C(=O)O)=CO[C@@H](O[C@@H]2O[C@H](CO)[C@@H](O)[C@H](O)[C@H]2O)/C1=C\COC(=O)/C=C\c1ccccc1	3%[27.3 µM]	·	·	·	·
O=c1n(-c2ccncc2)nc2n1CCN(Cc1ccc(F)cc1)C2	3%[88.5 µM]	?	?	i	?
COc1ccc(-c2cc(-c3ccncc3)c3cncn3c2)cc1	-1%[88.5 µM]	35µM*	?	?	-12%[70.6 µM]
COc1ccc(C(=O)N2CCC(c3nc(-c4cccn4C)no3)CC2)c(OC)c1	-6%	?	?	·	·
Cc1ccc(Nc2ccnc(N3CCC(NC(=O)c4ccc(Cl)nc4)CC3)n2)cc1	4%	40µM*	40µM*	·	·
